# Source: PubChem BioAssay (Broad Institute)
# Sampled rows, rich in hits. Any-hit rate of the full collection: about 1.2%.
# PglD DTNB: inhibitors of Campylobacter jejuni PglD acetyltransferase; actives 0.098% (n = 360,000); purified PglD enzyme, DTNB colorimetric CoA detection; inhibition, % at 12.5 µM; AID 602405; in the data active = inhibition above about 16%, passing the limit was not always enough
# Statin myotox sup: suppressors of simvastatin-induced myotoxicity in C2C12 myotubes. ATP luminescence, 48 h; scaled: DMSO 0, geranylgeraniol control 100. rescue of ATP level, % at 7.49 µM. actives 0.78% (n = 330,000). AID 602340;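 active = mean ATP rescue above about 67%, or every replicate alone reaching that limit, limit read from the data, passing the limit was not always enough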;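 also: myotubes were challenged with 10 µM simvastatin during compound exposure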
# miR122 inh: miR-122 inhibition in Huh7 cells; Huh7 miR-122 Renilla luciferase sensor, 48 h; neutral wells = 0, positive control = 100; activation (reporter increase), % at 12.5 µM; actives 0.3% (n = 340,000);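 active = mean replicate activation score at least 90 and every replicate individually at or above 90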;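 also: higher luciferase means less miR-122 activity so hits act as miR-122 inhibitors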
# NSD2 HMT inh: inhibitors of human histone methyltransferase NSD2; O96028; NSD2 peptide methylation, AlphaScreen, 120 min; inhibition, % at 12.5 µM; actives 0.54% (n = 310,000); in the data active = inhibition above about 50%
# Target sequence (O96028 whole entry, looked up): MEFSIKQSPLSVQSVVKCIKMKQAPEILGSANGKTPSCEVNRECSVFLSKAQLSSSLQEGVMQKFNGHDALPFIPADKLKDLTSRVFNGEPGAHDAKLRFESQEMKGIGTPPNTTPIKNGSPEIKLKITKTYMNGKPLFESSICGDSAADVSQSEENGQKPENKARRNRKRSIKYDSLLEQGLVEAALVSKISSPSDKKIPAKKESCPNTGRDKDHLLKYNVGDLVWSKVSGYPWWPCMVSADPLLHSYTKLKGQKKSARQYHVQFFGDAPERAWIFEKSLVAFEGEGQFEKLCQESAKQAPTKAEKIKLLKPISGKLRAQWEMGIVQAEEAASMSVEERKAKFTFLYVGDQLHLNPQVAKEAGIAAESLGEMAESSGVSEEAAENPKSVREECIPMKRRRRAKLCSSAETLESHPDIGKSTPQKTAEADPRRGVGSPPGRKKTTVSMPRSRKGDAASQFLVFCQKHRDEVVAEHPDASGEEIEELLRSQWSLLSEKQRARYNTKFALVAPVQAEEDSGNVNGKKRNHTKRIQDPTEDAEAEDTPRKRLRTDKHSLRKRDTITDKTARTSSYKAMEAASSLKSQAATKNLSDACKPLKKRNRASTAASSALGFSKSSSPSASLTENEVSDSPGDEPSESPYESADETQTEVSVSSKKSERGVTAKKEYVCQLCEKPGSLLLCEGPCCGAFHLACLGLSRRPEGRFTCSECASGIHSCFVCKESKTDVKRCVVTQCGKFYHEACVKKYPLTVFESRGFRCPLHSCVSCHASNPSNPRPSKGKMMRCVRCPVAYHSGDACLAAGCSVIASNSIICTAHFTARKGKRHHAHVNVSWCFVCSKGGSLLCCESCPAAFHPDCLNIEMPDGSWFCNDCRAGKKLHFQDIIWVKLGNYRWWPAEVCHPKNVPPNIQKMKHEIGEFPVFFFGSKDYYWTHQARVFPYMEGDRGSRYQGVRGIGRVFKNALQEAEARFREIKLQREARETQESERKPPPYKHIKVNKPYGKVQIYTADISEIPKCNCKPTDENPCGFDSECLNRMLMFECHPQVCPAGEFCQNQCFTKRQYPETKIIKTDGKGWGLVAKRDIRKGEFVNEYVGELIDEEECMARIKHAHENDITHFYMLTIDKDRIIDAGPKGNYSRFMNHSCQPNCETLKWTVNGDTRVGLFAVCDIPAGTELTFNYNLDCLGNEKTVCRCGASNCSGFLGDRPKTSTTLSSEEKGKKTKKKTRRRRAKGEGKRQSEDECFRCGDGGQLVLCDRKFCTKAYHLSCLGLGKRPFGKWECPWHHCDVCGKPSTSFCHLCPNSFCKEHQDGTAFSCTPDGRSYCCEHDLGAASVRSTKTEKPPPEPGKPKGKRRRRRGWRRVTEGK
# Starred values were filed as active, the others as inactive; / = no result shown; [ ] = dose if it differs, or a comment.
SMILES,PglD DTNB,Statin myotox sup,miR122 inh,NSD2 HMT inh
Cc1ccc(NC(=O)CNC(=O)c2cccs2)cc1S(=O)(=O)Nc1ccc(Cl)cc1,-0.9,19.7,98.2*,-1.0
COc1ccc(C2(NC(C)=O)CCN(C(=O)c3cccs3)CC2)cc1,4.1,98.8*,-6.1,-0.6
Cc1cc(F)ccc1C(O)c1ncc(-c2ccccc2F)[nH]1 (configuration not stated),-2.6,2.7,111.6*,2.4
Cc1cc(NC(=O)c2ccc(Cl)c(S(=O)(=O)N3CCOCC3)c2)no1,1.7,127.9*,0.9,-0.8
C[C@@H]1CCCCO[C@@H](CN(C)Cc2ccc(C(=O)O)cc2)[C@@H](C)CN([C@@H](C)CO)C(=O)c2cc(NS(=O)(=O)c3ccc(Cl)cc3)ccc2O1,-3.8,/,2.3[16.7 µM],/
O=C(NC1CCC1)[C@@H]1[C@@H](CO)[C@@H]2Cn3c(cccc3=O)[C@@H]2N1CC1CCOCC1,-2.3,-15.6,6.2[16.7 µM],/
CCOC(=O)c1c(-c2ccc(C)o2)csc1NC(=O)CN1CCOCC1,7.4,-5.5,-4.8,7.4
Cc1noc(C)c1NC(=O)N(C)C[C@H]1Oc2c(NC(=O)Nc3ccc(F)cc3)cccc2C(=O)N([C@@H](C)CO)C[C@@H]1C,2.3,10.7,-9.4[16.7 µM],/
CC(=O)c1cc(C#N)c(Oc2ccc(Cl)cc2Cl)nc1C,-7.4,166.6*,-6.8,0.4
CN1CCN(c2ccc(NC(=S)NC(=O)c3cccc4c(Br)cccc34)cc2)CC1,-4.2,125.8*,6.5,14.5
Cc1cccc(-c2ccc([C@@H]3[C@@H](CO)N4CCCCN(S(=O)(=O)c5cn(C)cn5)C[C@@H]34)cc2)c1,4.4,/,1.9[16.7 µM],/
Cc1nc(NC(=S)NC(=O)c2cncc(Br)c2)ccc1Br,-1.7,102.0*,-2.4,-3.1
C[C@@H]1CN([C@H](C)CO)C(=O)Cc2cc(NS(=O)(=O)c3ccc(Cl)cc3)ccc2O[C@H]1CN(C)S(C)(=O)=O,-2.8,5.0,1.2[16.7 µM],/
NC(=O)C1CCN(Cc2nc3ccccc3c(=O)[nH]2)CC1,-4.4,3.2,-7.2,-1.2
O=C(NCc1nnc(SCC(=O)N2CCN(c3ccccc3)CC2)o1)c1ccco1,-3.2,93.4*,2.2,-0.1
Cc1cc(C)c2c(c1)/C(=N/NS(=O)(=O)c1ccccc1)CCC2,-0.5,135.9*,0.9,10.2
NC(=O)CN1CCN(S(=O)(=O)c2ccc(Cl)cc2)CC1,/,/,/,-1.4
CO[C@@H]1CN(C)C(=O)c2cc(NS(C)(=O)=O)ccc2OC[C@@H](C)N(S(=O)(=O)CC(F)(F)F)C[C@H]1C,-0.8,6.5,-0.9[16.7 µM],/
Cc1ccc(C2=NOC3(CC(=O)N(c4ccc(C)cc4)C3=O)C2)cc1 (configuration not stated),/,/,/,6.1
O=S(=O)(NCc1ccco1)c1ccc(S(=O)(=O)N2CCCCC2)cc1,2.1,117.6*,89.8,-0.4
C[C@H](CO)N1C[C@H](C)[C@H](CN(C)C(=O)C2CCCCC2)Oc2cc(C3=CCCCC3)ccc2S1(=O)=O,2.5,-12.0,6.9[16.7 µM],/
COc1cc(OC)c(C2=NOC(C(=O)N3CCCc4ccccc43)C2)cc1Cl (configuration not stated),2.5,134.9*,2.1,-9.9
Cc1noc(C)c1NC(=O)Nc1cccc2c1O[C@@H](CN(C)C(=O)Nc1ccc3c(c1)OCO3)[C@H](C)CN([C@@H](C)CO)C2=O,1.3,27.7,0.7[16.7 µM],/
C[C@H]1CN([C@@H](C)CO)C(=O)Cc2cc(NC(=O)Cc3cn(C)c4ccccc34)ccc2O[C@H]1CN(C)C,-3.6,5.1,9.3[16.7 µM],/
CC(=O)NCCn1c(SCc2cc(=O)n3cc(Cl)ccc3n2)nc2ccccc2c1=O,-1.9,75.3*,-3.6,-2.0
SMILES,PglD DTNB,Statin myotox sup,miR122 inh,NSD2 HMT inh
CC(C)c1ccc(C(=O)N/N=C/c2cccc(Cl)c2Cl)cc1,-1.1,112.5*,4.4,-1.5
Cc1cc(Cl)c(S(=O)(=O)NCc2ccccc2)cc1OCC(N)=O,2.1,5.3,173.6*,-1.0
O=C(O)/C=C1\NC(=O)c2ccccc21,-10.1,103.5*,-0.4,-0.4
Cc1ccnc(NC(=O)c2cccc(S(=O)(=O)N3CCOCC3)c2)c1,-5.1,-7.3,3.2,-0.5
Cc1noc(C)c1S(=O)(=O)Nc1ccc2c(c1)CC(=O)N([C@@H](C)CO)C[C@H](C)[C@H](CN(C)Cc1ccc(-c3ccccc3)cc1)O2,/,-5.1,7.8[16.7 µM],/
CCN(c1ccccc1)S(=O)(=O)c1cc(NC(=O)CSc2nccc(=O)[nH]2)ccc1Cl,/,/,/,-1.8
O=C(NCCCN1CCN(c2cccc(Cl)c2)CC1)c1cccc(N2CCCC2=O)c1,/,4.5,6.6,9.3
Cc1nc2ncnn2c(N2CCN(C(c3ccccc3)c3ccccc3)CC2)c1C,-0.4,79.1*,-3.9,/
C[C@H]1CN([C@@H](C)CO)C(=O)c2cccc(NS(=O)(=O)c3ccc(Cl)cc3)c2O[C@H]1CN(C)Cc1ccc(C(=O)Nc2ccccc2N)cc1,1.1,/,10.1[16.7 µM],/
CC(=O)Nc1ccc(S(=O)(=O)Nc2ccc(S(=O)(=O)N3CCCCCC3)cc2)cc1,-3.5,-4.6,20.7,/
Cc1cc(C)c2cc(CN(Cc3ccco3)C(=O)NCc3ccccc3)c(=O)[nH]c2c1,6.6,110.2*,-4.8,/
C[C@@H]1CN([C@H](C)CO)C(=O)c2cccc(NC(=O)Nc3ccc(F)cc3)c2O[C@@H]1CN(C)Cc1ccncc1,-2.0,2.9,-0.2[16.7 µM],/
